Reference: PubChem BioAssay (NCATS)
Records with an inconclusive call do not appear. Activity calls are given as the source filed them. The call rests on the fitted dose curve.

Experiment: Confirmatory qHTS to identify inhibitors of SARS-CoV-2 cell entry (AID 1645844); further: nearly all actives have a fitted effect of over 45% in size
Details: SARS-CoV-2 pseudotyped particle cell entry, luciferase; series mostly up to 57.2 µM
Excerpt: Assay Provider: Wei Zheng, Ph.D.
National Center for Advancing Translational Sciences, National Institute of Health, Rockville, MD.
SARS-CoV-2 spike protein, within the viral envelope, mediates viral attachment and infection of host cells. The SARS-CoV-2 spike protein specifically binds to the host receptor ACE2 (Angiotensin-converting enzyme 2). This interaction promotes endocytosis of the viral particle, additional events lead to viral-host cell membrane fusion and release of the viral contents, allowing viral replication.
While SARS-CoV-2 requires BSL-3 facilities for live virus work, pseudotyped partices (PP) that incorporate SARS-CoV-2 spike proteins without replication elements could facilitate studies on viral entry mechanisms in a BSL-2 setting. This PP cell entry assay could also enable screening of small molecule compound libraries in BSL-2 setting to identify inhibitors of SARS-CoV-2 cell entry.
SEQUENCE No. (e.g., 1, 2, 3, etc.); […] (e.g., Cells, Incubation, Reagent, etc.); VALUE and DESCRIPTION.
1. Cells. Seed 1500 HEK293-ACE2 cells (Expi293F with stable expression of human ACE2) in 2 uL/well media (DMEM, 10% FBS, 1x L-glutamine, 1x Pen/Strep, 1 ug/ml puromycin) in white 1536-well assay plates (Greiner #782073).
2. Incubation. Incubate at 37C with 5% CO2 overnight (~16 h).
3. Compounds. Dispense 23 nL/well compounds in DMSO via pin transfer.
4. Incubation. Incubate for 1 hr at 37C 5% CO2.
5. Reagent. Dispense 2 uL/well of SARS-CoV-2-S pseudotyped particles (PP). [a] PPs are produced with murine leukemia virus pseudotyping). [b] SARS-CoV-2-S is Wuhan-Hu-1 sequence (BEI #NR-52420) with C-terminal 19 amino acid truncation.
6. Centrifugation. […]
7. Incubation. Incubate at for 48 hr at 37C 5% CO2
8. Centrifugation. Remove supernatant with gentle centrifugation using a Blue Washer (BlueCat Bio).
9. Reagent. Dispense 4 uL/well of Bright-Glo Luciferase detection reagent (Promega #E2620).
10. Incubation. Incubate for 5 min at room temperature.
11. Detection. Read luminescence signal (Viewlux plate reader, PerkinElmer). Data was normalized with wells containing SARS-CoV-2-S PP as 100%, and wells containing bald PP (no fusion protein) as 0%.
Potency means the concentration at half of the fitted maximal effect.

| SMILES | Potency |
| --- | --- |
| CC(C)=CCC/C(C)=C/CC/C(C)=C/CCC(=O)OC/C=C(\C)CCC=C(C)C | 9.61 µM (active) |
| COc1cccc2c1C(=O)c1c(O)c3c(c(O)c1C2=O)C[C@@](O)(C(=O)CO)C[C@@H]3O[C@H]1C[C@H](N)[C@@H](O)[C@H](C)O1 | 0.0961 µM (active) |
| CCOc1ccc2nc3cc(N)ccc3c(N)c2c1 | 24.1 µM (active) |
| CNCCC=C1c2ccccc2CCc2ccccc21 | 21.5 µM (active) |
| Cc1cc(NS(=O)(=O)c2ccc(N)cc2)nc(C)n1 | inactive |
| CCN(CC)C(C)CN1c2ccccc2Sc2ccccc21 (stereo unspecified) | 0.0383 µM (active) |
| Cc1ccc(Nc2nccc(N(C)c3ccc4c(C)n(C)nc4c3)n2)cc1S(N)(=O)=O | 21.5 µM (active) |
| CN1[C@@H]2CC[C@H]1CC(OC(c1ccccc1)c1ccccc1)C2 (stereo partly specified) | 6.81 µM (active) |
| CC(C)c1cccc(C(C)C)c1O | inactive |
| C[n+]1c2cc(N)ccc2cc2ccc(N)cc21 (tested in a mixture with another compound) | 6.07 µM (active) |
| Cc1nc2ccc(CN(C)c3ccc(C(=O)N[C@@H](CCC(=O)O)C(=O)O)s3)cc2c(=O)[nH]1 | 0.0271 µM (active) |
| CC(C)OC(=O)OCOP(=O)(CO[C@H](C)Cn1cnc2c(N)ncnc21)OCOC(=O)OC(C)C | 0.0152 µM (active) |
| Oc1ccc(Cl)c2cccnc12 | 2.71 µM (active) |
| COC(=O)C1=C(C)NC(C)=C(C(=O)OCC(C)=O)C1c1ccccc1[N+](=O)[O-] (stereo unspecified) | 34.1 µM (active) |
| Nc1ccn([C@@H]2O[C@H](CO)[C@@H](O)C2O)c(=O)n1 (stereo partly specified) | 4.29 µM (active) |
| Cc1cc2c(cc1CC(=O)c1sccc1S(=O)(=O)Nc1onc(C)c1Cl)OCO2 | inactive |
| COc1cccc2c1C(=O)c1c(O)c3c(c(O)c1C2=O)C[C@@](O)(C(=O)CO)CC3OC1CC(N2CCOC(OC)C2)C(O)C(C)O1 (stereo partly specified) | 0.0482 µM (active) |
| Cc1c(C)c2c(c(C)c1O)CCC(C)(COc1ccc(CC3SC(=O)NC3=O)cc1)O2 (stereo unspecified) | 34.1 µM (active) |
| O=C1CN(/N=C/c2ccc([N+](=O)[O-])o2)C(=O)N1 | 21.5 µM (active) |
| CCCCCCNC(=O)n1cc(F)c(=O)[nH]c1=O | 8.57 µM (active) |
| Nc1nc2[nH]cc(CCc3ccc(C(=O)N[C@@H](CCC(=O)O)C(=O)O)cc3)c2c(=O)[nH]1 | 1.92 µM (active) |
